Inconclusive results are not listed. Entries that show only a call come without a potency. Activity calls are given as the source filed them. The call rests on the fitted dose curve; in most records, active means well fitted curve in the direction sought with a large enough effect in the repeat runs; inconclusive means weak or mixed curves; inactive means no such curve, though single readings can be large; an effect the other way counts as inactive or inconclusive.
Experiment: qHTS assay to identify small molecule antagonists of the TGF-beta/Smad signaling pathway - cell viability counter screen (AID 1346824); further: nearly all actives have a fitted effect of over 50% in size
Conditions: SBE-bla HEK293T viability, CellTiter-Glo luminescence; series mostly up to 76.8 µM
Outline: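 SBE-bla HEK 293T cells, incubated overnight, then compound plus 0.25 ng/mL TGF-beta1 (stock added) for 5 hr at 37 C. Viability was read in the same wells by CellTiter-Glo luminescence after 30 min at room temperature.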

Row | Compound | Potency
1 | O=C(O)c1ccc2c(c1)C(=O)OC2=O | inactive
2 | O=C(Oc1ccccc1)c1ccccc1 | inactive
3 | OC[C@H]1O[C@@](CO)(O[C@H]2O[C@H](CO)[C@@H](O)[C@H](O)[C@H]2O)[C@@H](O)[C@@H]1O | inactive
4 | O=c1[nH]c(=O)n([C@H]2C[C@H](O)[C@@H](CO)O2)cc1Br | inactive
5 | CC(=O)CC(=O)Nc1ccccc1C | inactive
6 | Fc1ccc(Br)cc1 | inactive
7 | CC(c1cc2ccccc2s1)N(O)C(N)=O (stereo not drawn) | inactive
8 | C=CCOC(=O)c1ccccc1C(=O)OCC=C | inactive
9 | CC1CCC(C(C)C)C(O)C1 (stereo not drawn) | inactive
10 | Cc1cccnc1 | inactive

Experiment: qHTS assay to identify small molecule agonists of the TGF-beta/Smad signaling pathway - cell viability counter screen (AID 1346829); further: top concentration of the series differs between compounds; nearly all actives have a fitted effect of over 45% in size
Conditions: SBE-bla HEK293T viability, CellTiter-Glo luminescence, 5 h; series mostly up to 76.8 µM
Outline: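 After overnight seating at 37 C and 5% CO2, reporter cells got compounds for 5 hr and FRET substrate for 2 hr; cell viability then came from CellTiter-Glo luminescence.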

Row | Compound | Potency
11 | O=c1[nH]c(=O)n([C@H]2CCCO2)cc1F | inactive
12 | C=CCNC(N)=S | inactive
13 | c1ccc2c(c1)ccc1ccccc12 | inactive
14 | CC(=O)OCC(=O)[C@@]12N=C(C)O[C@@H]1C[C@H]1[C@@H]3CCC4=CC(=O)C=C[C@]4(C)[C@H]3[C@@H](O)C[C@@]12C | inactive
15 | Cc1ccc2oc(=O)ccc2c1 | inactive
16 | CCC(O)OC(O)CC (stereo not drawn) | inactive
17 | O=C(O)c1ccc(C(=O)O)cc1 | inactive
18 | CCCCCCCCCCCCc1ccccc1 | inactive
19 | CCCCCC1=CCCC1=O | inactive
20 | CCCCC(CC)COC(=O)CCCCC(=O)OCC(CC)CCCC (stereo not drawn) | inactive
21 | CCCCCC(N)=O | inactive
22 | CC(=O)c1ccccc1 | inactive
23 | CSCCC=O | inactive
24 | Cc1ccc(N(C)C)cc1 | inactive
25 | CCCCCCCC(=O)OC | inactive
26 | CCc1cccc(C)c1N | inactive
27 | OCC(CO)(CBr)CBr | inactive
28 | CC[C@H](C)C(=O)O[C@H]1C[C@@H](C)C=C2C=C[C@H](C)[C@H](CC[C@@H]3C[C@@H](O)CC(=O)O3)[C@H]21 | inactive
29 | CN(C)CCCN | inactive

Row | Compound | Potency
30 | O=S1(=O)CC=CC1 | inactive
31 | CC(C)(C)[C@@H](O)[C@@H](Cc1ccc(Cl)cc1)n1cncn1 | inactive
32 | C#CCN(C)Cc1ccccc1 | inactive
33 | C[Si](O[Si](C)(C)C)O[Si](C)(C)C | inactive
34 | Oc1cccc2ccccc12 | inactive
35 | CCCCCC/C(C=O)=C\c1ccccc1 | inactive
36 | CCCCCCCCCCCCCCO | inactive
37 | Nc1cc([N+](=O)[O-])ccc1O | inactive
38 | O=C(O)c1cc(O)c(O)c(O)c1 | inactive
39 | O=C(O)c1ccc2c(c1)C(=O)OC2=O | inactive
40 | O=C(Oc1ccccc1)c1ccccc1 | inactive
41 | OC[C@H]1O[C@@](CO)(O[C@H]2O[C@H](CO)[C@@H](O)[C@H](O)[C@H]2O)[C@@H](O)[C@@H]1O | inactive
42 | O=c1[nH]c(=O)n([C@H]2C[C@H](O)[C@@H](CO)O2)cc1Br | inactive
43 | CC(=O)CC(=O)Nc1ccccc1C | inactive
44 | Fc1ccc(Br)cc1 | inactive
45 | CC(c1cc2ccccc2s1)N(O)C(N)=O (stereo not drawn) | inactive
46 | C=CCOC(=O)c1ccccc1C(=O)OCC=C | inactive
47 | CC1CCC(C(C)C)C(O)C1 (stereo not drawn) | inactive
48 | Cc1cccnc1 | inactive
